The source made the active and inactive calls. No rule for the calls is given here.
experiment: inhibition of Brca1/Bard1 split-luciferase complementation, confirmation, counter-screen for Mdm2/MdmX interaction inhibitor project, luminescence, single concentration (AID 504668); settings: Brca1/Bard1 bimolecular luciferase complementation counterscreen, at 8 µM, active compounds read high

Structure (SMILES) | inhibition
COc1ccc(C2=Nn3c(nnc3-c3ccccc3F)SC2)cc1OC1CCOC1 (stereo not given) | 33.4% (active)
CC(=O)c1sc(NC(=O)C2(F)C(F)(F)C(F)(F)C(F)(F)C(F)(F)C2(F)F)nc1C | 28.7% (active)
COC(=O)[C@@]1(Cc2ccccc2)[C@H]2C(=O)N(Cc3ccccc3)C(=O)[C@H]2[C@H]2CN=C(SCc3ccc(C#N)cc3)N21 | 28.4% (active)
COc1ccc(Oc2ccc(/C=C/C(=O)c3cccc(OC)c3)cc2[N+](=O)[O-])cc1 | 26.2% (active)
Oc1c(C(c2ccccc2Cl)N2CCCC2)ccc2cccnc12 (stereo not given) | 31.4% (active)
CCN(CC)CCNC(=O)c1ccc(NC(=O)c2cn(-c3ccc(F)cc3)nc2-c2cccc(OC)c2)cc1 | 27.9% (active)
Oc1ccc(N=Nc2ccc3c(c2)OCCO3)c2ncccc12 | 26.2% (active)
CC(C)Cn1c(=O)c(C(=O)Nc2ccccc2S(N)(=O)=O)c(O)c2ccccc21 | 26.4% (active)
O=c1c2ccccc2nc(N/N=C/c2c(O)ccc3ccccc23)n1O | 35.9% (active)
O=C(N/N=C/c1cc(Br)cc(Br)c1O)c1cccc(S(=O)(=O)N2CCOCC2)c1 | 29.6% (active)
O=C(CCCN1C(=O)/C(=C\c2cccs2)SC1=S)Nc1ccc(O)cc1 | 31.8% (active)
CCc1ccc2[nH]c3nc(N/N=C/c4ccc(O)cc4O)nnc3c2c1 | 29.3% (active)
Cc1ccc(-c2cnc(C3CC3)o2)cc1S(=O)(=O)Nc1ccccc1 | 33.6% (active)
O=c1nc(Nc2ccc(OCc3ccccc3)cc2)sc2ncccc12 | 23.4% (active)
CCOC(=O)c1sc(NC(=O)Nc2cccc(Cl)c2)cc1C | 34.4% (active)
Oc1ccccc1C1CC(c2cccs2)=NC(c2ccc(Cl)cc2)N1 (stereo not given) | 28.5% (active)
Cc1cccc(NC(c2ccc(C)s2)c2ccc3ccc(C)nc3c2O)n1 (stereo not given) | 23.7% (active)
O=S(=O)(c1ccc(Cl)cc1)N1CCN(Cc2ccc(O)c3ncccc23)CC1 | 25% (active)
O=C(N/N=C(\c1ccccc1)c1cccnc1)c1cccc(F)c1 | 33.2% (active)
C[n+]1c2n(c3ccccc31)N=C(c1ccc(-c3ccccc3)cc1)CS2 | 25.5% (active)

Structure (SMILES) | inhibition
C[C@@H](NC(=O)OC(C)(C)C)c1nnc(S(=O)(=O)Cc2ccccc2)o1 | 24.9% (active)
CN1CCN(c2cc(N3CCN(C(=O)c4ccco4)CC3)c3c4c(onc24)-c2ccccc2C3=O)CC1 | 24.3% (active)
CCCOc1ccc(C(=O)C(CN2CCOCC2)c2ccccc2)cc1 (stereo not given) | 25.6% (active)
Oc1ccc2ccccc2c1N=Nc1ccccn1 | 28% (active)
Cc1sc2ncnc(N3CCC(C(=O)N(C)CC(=O)Nc4ccc(Cl)c(C(F)(F)F)c4)CC3)c2c1C | 29% (active)
C/C(=N\NC(=O)C1CCCN(S(=O)(=O)c2ccccc2)C1)c1ccccn1 (stereo not given) | 35.2% (active)
CCN1C(=O)C2(Nc3ccccc3-c3nc4ccccc4n32)c2cc(OC)ccc21 (stereo not given) | 23.7% (active)
Cc1ccc(C)c(NC(=S)NC(NC(=O)/C=C/c2ccccc2)C(Cl)(Cl)Cl)c1 (stereo not given) | 31.4% (active)
CC(C)CC[n+]1ccccc1/C=C/c1ccc(N(C)C)cc1 | 26.6% (active)
CCCC(=O)NC(c1ccc(OC)c(OC)c1)c1cc(Cl)c2cccnc2c1O (stereo not given) | 27.9% (active)
O=C(N/N=C(\Cc1ncc[nH]1)c1ccccc1)c1ccccc1 | 24.8% (active)
Cc1nc(-n2[nH]c3c(c2=O)CCCC3)[nH]c(=O)c1Cc1ccccc1 | 30.8% (active)
Cc1cc(C)c2nc(N3CCC(C(=O)NCCCN4CC(C)CC(C)C4)CC3)sc2c1 (stereo not given) | 32.3% (active)
CC(=O)/C(C#N)=C1\NC(=O)C(Cc2ccc(C)c(Cl)c2)S1 (stereo not given) | 31.8% (active)
Cc1ccccc1-c1nc(CN2CCC(C(=O)NCCCN3CC(C)CC(C)C3)CC2)c(C)o1 (stereo not given) | 25.7% (active)
COc1ccc(Nc2ncnc3ccc(Br)cc23)cc1OC | 30.5% (active)
CCc1ccc2c(c1)C1(NN=C(c3cccc4ccccc34)S1)C(=O)N2 (stereo not given) | 30% (active)
Cc1nc(NC2=NCN(CCCN3CCOCC3)CN2)nc2c(C)cccc12 | 25.4% (active)
COc1ccccc1-n1c(-c2ccccc2)c[n+]2c1CCc1ccccc1-2 | 29% (active)
N=c1n(CCO)c2ccccc2n1CCOc1ccc(Cl)cc1Cl | 25.4% (active)
